Measurements reported in PubChem BioAssay.
For part of these data: Measured potencies and affinities stand elsewhere. Activity calls are given as the source filed them.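 The calls were made as follows, unless noted: active = primary screen hit whose calcium fluorescence ratio, in both repeats, exceeds the weak agonist control mean by 3 SD; inactive = the rest.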

How the values were obtained:
[1] = system: TRPC4 beta (transient receptor potential cation channel C4), mouse; assay: TRPC4 cation channel opening, retest – cell-based, Fluo4 calcium, HEK293 TRPC4beta/mu-opioid, duplicates, 10 µM, confirmation (AID 2426;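 active = fluorescence ratio normalized to control raised more than 50% in primary screen plus both repeat runs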); conditions: Fluo4 calcium fluorescence, at 10 µM; active compounds read high
[2] = system: transient receptor potential cation channel C4 beta (TRPC4), mouse; assay: TRPC4 cation channel opening, second retest – cell-based, second round, Fluo4, HEK293 TRPC4beta/mu-opioid, 1 µM, confirmation (AID 2461;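 active = primary screen active and over 50% activation in each of two duplicate runs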); conditions: Fluo4 calcium fluorescence, at 1 µM; active compounds read high
[3] = system: TRPC4 (transient receptor potential cation channel C4 beta), mouse; assay: potentiation of DAMGO EC20 TRPC4 response – cell-based, second round, Fluo-4, HEK293 TRPC4beta/mu-opioid, 1 µM, confirmation (AID 2554;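 active = primary screen hit whose fluorescence ratio, in both repeats, exceeds the weak agonist control mean by 3 SD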); conditions: DAMGO EC20, Fluo-4 calcium flux, at 1 µM; active compounds read high
[4] = system: TRPC4 beta (transient receptor potential cation channel C4), mouse; assay: potentiation of DAMGO EC20 TRPC4 response – cell-based, Fluo-4, HEK293 TRPC4beta/mu-opioid, confirmation (AID 2555); conditions: DAMGO EC20, Fluo-4 calcium flux, at 10 µM; active compounds read high
[5] = molecular target: Short transient receptor potential channel 4 (Mus musculus) (UniProt Q9QUQ5); assay: blockers of DAMGO-evoked TRPC4 calcium flux – cell-based, Fluo4, HEK293 TRPC4beta/mu-opioid, confirmation (AID 2636;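 active = calcium signal cut by more than 3 SD below the full-agonist control yet still positive, in both repeats and the earlier primary screen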); conditions: at 10 µM; active compounds read high
[6] = molecular target: Short transient receptor potential channel 4 (Mus musculus) (UniProt Q9QUQ5); assay: blockers of DAMGO-evoked TRPC4 calcium flux – cell-based, second round, Fluo4, HEK293 TRPC4beta/mu-opioid, 1 µM, confirmation (AID 2637;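 active = calcium signal ratio cut to more than 3 SD under the fully stimulated control mean yet still positive, in both repeats and the primary screen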;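 as to inhibition: percent of integrated ratio relative to wells lacking test compound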); conditions: at 1 µM; active compounds read high
[7] = molecular target: Short transient receptor potential channel 4 (Mus musculus) (UniProt Q9QUQ5); assay: calcium entry via TRPC4 opening agents – cell-based, HEK293 TRPC4/mu-opioid, Fluo-4 calcium, dose response (AID 434937;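 active = primary screen activator hit with a dose response curve and TRPC4 channel activation at any tested dose; inactive = no activation, no dose response, or not a primary hit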)
[8] = molecular target: Short transient receptor potential channel 4 (Mus musculus) (UniProt Q9QUQ5); assay: potentiation of DAMGO-evoked TRPC4 calcium signal – cell-based, HEK293 TRPC4/mu-opioid, Fluo-4 calcium, EC20 DAMGO, dose response (AID 434941;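 active = earlier screen potentiator hit that boosts the TRPC4 ion channel at some dose, with a dose response; inactive = no potentiation, no dose response, or not a prior hit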;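 also: calcium entry triggered by an EC20 dose of DAMGO at the co-expressed mu-opioid receptor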)
[9] = molecular target: Short transient receptor potential channel 4 (Mus musculus) (UniProt Q9QUQ5); assay: block of DAMGO-driven TRPC4 calcium entry – cell-based, HEK293 TRPC4/mu-opioid, Fluo-4 calcium, dose response (AID 434942;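 active = primary screen inhibitor hit that blocks the TRPC4 channel at some tested dose, yielding a dose curve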)
[10] = molecular target: Short transient receptor potential channel 6 (Mus musculus) (UniProt Q61143); assay: TRPC6 blockade by TRPC4 inhibitor hits – cell-based, HEK293, membrane potential dye, duplicate, selectivity assay for TRPC4 inhibitor project, confirmation (AID 434948;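 active = active in primary screen and both duplicates, each dropping signal beyond three positive-control SD with fluorescence still positive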); conditions: HEK293 TRPC6, membrane potential dye fluorescence, at 10 µM, stimulated with maximal-effect acetylcholine; active compounds read high
[11] = molecular target: Short transient receptor potential channel 6 (Mus musculus) (UniProt Q61143); assay: TRPC6 opening by TRPC4 activator hits – cell-based, HEK293, membrane potential dye, duplicate, selectivity assay for TRPC4 activator project, confirmation (AID 434950;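 active = membrane potential signal rise above negative control mean plus 3 SD in both duplicates, also active in the earlier TRPC4 screen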;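 as to activation: 0% = buffer only wells and 100% = acetylcholine maximal-effect wells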); conditions: HEK293 TRPC6, membrane potential fluorescence, at 10 µM; activation: active compounds read high; outcome: activation
[12] = molecular target: Short transient receptor potential channel 6 (Mus musculus) (UniProt Q61143); assay: positive modulators of mouse TRPC6 channel – HEK293 cells, membrane potential dye, duplicate, selectivity assay for TRPC4 potentiator project, confirmation (AID 434952;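 active = compound raising the membrane signal above positive-control mean plus 3 SD in both repeats, and a primary screen hit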); conditions: HEK293 TRPC6, membrane potential dye fluorescence, at 10 µM, maximal acetylcholine added after compound; active compounds read high
[13] = molecular target: Short transient receptor potential channel 4 (Mus musculus) (UniProt Q9QUQ5); assay: calcium flux activators in TRPC4/5HT1a cells, counter-screen for TRPC4 activator project, cell-based, second counter screen, HEK293 TRPC4/5HT1a, Fluo-4 (AID 434977;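 active = calcium signal rise above buffer-control mean plus 5 SD in both duplicates, and also a hit in the primary screen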); conditions: Fluo-4 calcium flux, at 10 µM; active compounds read high
[14] = serotonin-gated TRPC4 signal block – cell-based, second counter screen, HEK293 TRPC4/5HT1a, Fluo-4, counter-screen for TRPC4 inhibitor project, confirmation (AID 434978;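 active = primary screen active whose calcium signal fell more than 3 SD beyond the full-serotonin control mean in both duplicate plates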;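 as to outcome: serotonin given first at submaximal then at maximal dose after compound preincubation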); conditions: Fluo-4 calcium flux, at 10 µM, serotonin added to trigger calcium flux; active compounds read high
[15] = system: TRPC4 (mouse), co-expressed with 5HT1a in HEK293; assay: enhancement of serotonin-evoked TRPC4 response – cell-based, second counter screen, HEK293 TRPC4/5HT1a, Fluo-4, counter-screen for TRPC4 potentiator project, confirmation (AID 434979;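 active = signal rise over 3 SD above mean of control wells given weak agonist, in both repeats and first screen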); conditions: Fluo-4 calcium flux, at 10 µM, serotonin added at its EC20 dose; active compounds read high
[16] = nonspecific calcium rise without TRPC4 – cell-based, HEK293 mu-opioid receptor line, counter-screen for TRPC4 activator project, confirmation (AID 449723;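 active = hit in primary screen, with calcium signal over 5 SD above buffer well mean in both duplicates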;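 also: counter screen cells carry the mu-opioid receptor alone and lack TRPC4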); conditions: HEK293 mu-opioid cells, Fluo-4 calcium fluorescence, at 10 µM; active compounds read high
[17] = nonspecific potentiation of DAMGO calcium response – cell-based, HEK293 mu-opioid receptor line, counter-screen for TRPC4 allosteric potentiator project, confirmation (AID 449724;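 active = calcium signal rise more than 3 SD above the low-dose agonist control mean, in both duplicate plates and the primary screen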); conditions: HEK293 mu-opioid receptor cells, Fluo-4 calcium flux, at 10 µM, compound added before EC20 DAMGO stimulus; active compounds read high

Short transient receptor potential channel 6 (Mus musculus), sequence (Q61143 whole entry, looked up): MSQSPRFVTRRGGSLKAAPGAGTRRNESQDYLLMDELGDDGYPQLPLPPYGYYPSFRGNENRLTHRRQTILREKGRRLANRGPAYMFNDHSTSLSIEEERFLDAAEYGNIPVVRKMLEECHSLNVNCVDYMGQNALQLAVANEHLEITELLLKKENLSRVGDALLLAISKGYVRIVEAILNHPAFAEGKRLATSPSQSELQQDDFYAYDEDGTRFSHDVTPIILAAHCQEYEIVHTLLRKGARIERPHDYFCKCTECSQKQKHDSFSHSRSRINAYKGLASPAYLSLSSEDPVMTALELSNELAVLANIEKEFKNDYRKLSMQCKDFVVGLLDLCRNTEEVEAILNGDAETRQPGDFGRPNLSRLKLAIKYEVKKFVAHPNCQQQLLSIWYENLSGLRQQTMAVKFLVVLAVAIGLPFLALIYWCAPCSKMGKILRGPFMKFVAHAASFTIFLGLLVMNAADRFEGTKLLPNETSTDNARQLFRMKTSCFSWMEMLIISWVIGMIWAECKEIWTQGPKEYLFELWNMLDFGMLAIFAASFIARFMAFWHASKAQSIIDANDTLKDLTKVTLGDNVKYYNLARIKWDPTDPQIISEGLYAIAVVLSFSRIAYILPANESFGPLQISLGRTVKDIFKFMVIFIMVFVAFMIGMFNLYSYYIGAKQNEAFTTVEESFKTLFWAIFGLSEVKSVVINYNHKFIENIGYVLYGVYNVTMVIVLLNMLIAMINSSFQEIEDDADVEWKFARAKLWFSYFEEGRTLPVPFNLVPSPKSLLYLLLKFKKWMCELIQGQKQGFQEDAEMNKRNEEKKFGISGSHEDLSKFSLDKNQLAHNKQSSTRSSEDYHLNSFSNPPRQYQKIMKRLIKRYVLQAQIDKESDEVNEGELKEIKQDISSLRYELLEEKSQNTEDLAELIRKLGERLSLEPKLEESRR
Short transient receptor potential channel 4 (Mus musculus), sequence (Q9QUQ5 whole entry, looked up): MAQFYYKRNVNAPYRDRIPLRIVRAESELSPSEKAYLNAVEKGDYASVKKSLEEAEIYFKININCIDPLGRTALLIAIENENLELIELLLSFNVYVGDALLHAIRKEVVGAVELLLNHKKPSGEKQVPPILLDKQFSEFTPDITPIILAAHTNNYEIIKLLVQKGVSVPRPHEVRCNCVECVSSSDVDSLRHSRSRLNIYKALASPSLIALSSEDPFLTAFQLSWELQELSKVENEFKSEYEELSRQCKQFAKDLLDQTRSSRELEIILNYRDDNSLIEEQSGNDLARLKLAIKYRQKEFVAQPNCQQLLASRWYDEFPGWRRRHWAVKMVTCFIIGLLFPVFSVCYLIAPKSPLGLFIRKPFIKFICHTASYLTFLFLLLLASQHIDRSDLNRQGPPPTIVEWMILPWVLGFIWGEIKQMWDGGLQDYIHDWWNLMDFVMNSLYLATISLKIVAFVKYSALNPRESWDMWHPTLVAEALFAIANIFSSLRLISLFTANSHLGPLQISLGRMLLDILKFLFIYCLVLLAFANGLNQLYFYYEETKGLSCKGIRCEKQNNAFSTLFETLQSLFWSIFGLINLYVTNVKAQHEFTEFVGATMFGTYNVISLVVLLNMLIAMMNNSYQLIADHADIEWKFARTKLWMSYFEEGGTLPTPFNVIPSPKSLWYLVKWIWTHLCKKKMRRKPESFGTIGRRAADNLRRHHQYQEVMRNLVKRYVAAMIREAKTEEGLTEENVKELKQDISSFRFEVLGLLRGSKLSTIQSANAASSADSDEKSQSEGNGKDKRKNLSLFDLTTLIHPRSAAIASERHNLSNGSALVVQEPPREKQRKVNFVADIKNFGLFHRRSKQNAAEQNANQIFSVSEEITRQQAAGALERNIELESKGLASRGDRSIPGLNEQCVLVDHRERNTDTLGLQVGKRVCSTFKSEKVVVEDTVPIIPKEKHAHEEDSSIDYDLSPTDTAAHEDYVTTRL

## COc1cccc(C(=O)Oc2ccc(/C=N/Nc3ccc(C(=O)O)cc3)cc2OC)c1
[1]
  outcome: inactive
[2]
  outcome: inactive
[3]
  outcome: inactive
[4]
  outcome: inactive
[5]
  outcome: inactive
[6]
  outcome: inactive
[7]
  outcome: inactive
[8]
  outcome: inactive
[9]
  outcome: inactive
[10]
  outcome: inactive
[11]
  outcome: inactive
[12]
  outcome: inactive
[13]
  outcome: inactive
[14]
  outcome: inactive
[15]
  outcome: inactive
[16]
  outcome: inactive
[17]
  outcome: inactive

## COc1ccccc1NC(=O)CSc1n[nH]c(-c2ccccn2)n1
[1]
  outcome: inactive
[2]
  outcome: inactive
[3]
  outcome: inactive
[4]
  outcome: inactive
[5]
  outcome: inactive
[6]
  outcome: inactive
[7]
  outcome: inactive
[8]
  outcome: inactive
[9]
  outcome: inactive
[10]
  outcome: inactive
[11]
  outcome: inactive
[12]
  outcome: inactive
[13]
  outcome: inactive
[14]
  outcome: inactive
[15]
  outcome: inactive
[16]
  outcome: inactive
[17]
  outcome: inactive

## CN(C)S(=O)(=O)c1ccc(Cl)c(C(=O)NC2CCN(Cc3ccccc3)C2)c1 (stereo not given)
[1]
  outcome: inactive
[2]
  outcome: inactive
[3]
  outcome: inactive
[4]
  outcome: inactive
[5]
  outcome: inactive
[6]
  outcome: inactive
[7]
  outcome: inactive
[8]
  outcome: inactive
[9]
  outcome: inactive
[10]
  outcome: inactive
[11]
  outcome: inactive
[12]
  outcome: inactive
[13]
  outcome: inactive
[14]
  outcome: inactive
[15]
  potentiation: 15.3% (active)
[16]
  outcome: inactive
[17]
  outcome: inactive

## Cc1cc(/C=N/NC(=O)c2cccc([N+](=O)[O-])c2)c(C)n1-c1ccc(Cl)cc1Cl
[1]
  outcome: inactive
[2]
  outcome: inactive
[3]
  outcome: inactive
[4]
  outcome: inactive
[5]
  inhibition: 88% (active)
[6]
  inhibition: 58% (active)
[7]
  outcome: inactive
[8]
  outcome: inactive
[9]
  outcome: inactive
[10]
  outcome: inactive
[11]
  outcome: inactive
[12]
  outcome: inactive
[13]
  outcome: inactive
[14]
  inhibition: 35.8% (active)
[15]
  outcome: inactive
[16]
  outcome: inactive
[17]
  outcome: inactive

## CCN(CC)CCN(Cc1cc2cc3c(cc2[nH]c1=O)OCCO3)C(=O)NC1CCCCC1
[1]
  outcome: inactive
[2]
  outcome: inactive
[3]
  outcome: inactive
[4]
  outcome: inactive
[5]
  outcome: inactive
[6]
  outcome: inactive
[7]
  outcome: inactive
[8]
  outcome: inactive
[9]
  outcome: inactive
[10]
  outcome: inactive
[11]
  outcome: inactive
[12]
  outcome: inactive
[13]
  outcome: inactive
[14]
  outcome: inactive
[15]
  outcome: inactive
[16]
  outcome: inactive
[17]
  outcome: inactive

## COCCNC(=O)/C(C#N)=C/c1cc(C(C)C)c(OC)cc1C
[1]
  outcome: inactive
[2]
  outcome: inactive
[3]
  outcome: inactive
[4]
  potentiation: 14% (active)
[5]
  outcome: inactive
[6]
  outcome: inactive
[7]
  outcome: inactive
[8]
  outcome: inactive
[9]
  outcome: inactive
[10]
  outcome: inactive
[11]
  outcome: inactive
[12]
  outcome: inactive
[13]
  outcome: inactive
[14]
  outcome: inactive
[15]
  potentiation: 20.4% (active)
[16]
  outcome: inactive
[17]
  outcome: inactive

## CN(C)C(CNc1ccc(C(N)=O)cc1[N+](=O)[O-])c1ccccc1 (stereo not given)
[1]
  outcome: inactive
[2]
  outcome: inactive
[3]
  outcome: inactive
[4]
  outcome: inactive
[5]
  outcome: inactive
[6]
  outcome: inactive
[7]
  outcome: inactive
[8]
  outcome: inactive
[9]
  outcome: inactive
[10]
  outcome: inactive
[11]
  outcome: inactive
[12]
  outcome: inactive
[13]
  outcome: inactive
[14]
  outcome: inactive
[15]
  outcome: inactive
[16]
  outcome: inactive
[17]
  outcome: inactive

## Cc1cc(C(=O)CN2C(=O)C(=O)N(CC(C)C)C2=O)c(C)n1-c1ccccc1F
[1]
  outcome: inactive
[2]
  outcome: inactive
[3]
  outcome: inactive
[4]
  outcome: inactive
[5]
  outcome: inactive
[6]
  outcome: inactive
[7]
  outcome: inactive
[8]
  outcome: inactive
[9]
  outcome: inactive
[10]
  outcome: inactive
[11]
  outcome: inactive
[12]
  outcome: inactive
[13]
  outcome: inactive
[14]
  outcome: inactive
[15]
  potentiation: 35.1% (active)
[16]
  outcome: inactive
[17]
  outcome: inactive

## Cc1cc(Nc2ccc3c(c2)OCCO3)c2cccc(C)c2n1
[1]
  outcome: inactive
[2]
  outcome: inactive
[3]
  outcome: inactive
[4]
  outcome: inactive
[5]
  outcome: inactive
[6]
  outcome: inactive
[7]
  outcome: inactive
[8]
  outcome: inactive
[9]
  outcome: inactive
[10]
  outcome: inactive
[11]
  outcome: inactive
[12]
  outcome: inactive
[13]
  outcome: inactive
[14]
  outcome: inactive
[15]
  outcome: inactive
[16]
  outcome: inactive
[17]
  outcome: inactive

## COc1ccc(F)cc1C(=O)C1CCCN(Cc2cccn2-c2ccccn2)C1 (stereo not given)
[1]
  outcome: inactive
[2]
  outcome: inactive
[3]
  outcome: inactive
[4]
  outcome: inactive
[5]
  outcome: inactive
[6]
  outcome: inactive
[7]
  outcome: inactive
[8]
  outcome: inactive
[9]
  outcome: inactive
[10]
  outcome: inactive
[11]
  outcome: inactive
[12]
  outcome: inactive
[13]
  outcome: inactive
[14]
  outcome: inactive
[15]
  outcome: inactive
[16]
  outcome: inactive
[17]
  outcome: inactive

## OC1(c2ccc(Cl)cc2)CN(c2ccccc2)C2=[N+]1CCS2 (stereo not given)
[1]
  outcome: inactive
[2]
  outcome: inactive
[3]
  outcome: inactive
[4]
  outcome: inactive
[5]
  outcome: inactive
[6]
  outcome: inactive
[7]
  outcome: inactive
[8]
  outcome: inactive
[9]
  outcome: inactive
[10]
  outcome: inactive
[11]
  activation: 38% (active)
[12]
  outcome: inactive
[13]
  outcome: inactive
[14]
  outcome: inactive
[15]
  outcome: inactive
[16]
  outcome: inactive
[17]
  outcome: inactive

## COC(=O)C1=C(CCc2ccccc2)NC(=O)NC1c1ccc(Cl)cc1 (stereo not given)
[1]
  outcome: inactive
[2]
  outcome: inactive
[3]
  outcome: inactive
[4]
  potentiation: 35% (active)
[5]
  outcome: inactive
[6]
  outcome: inactive
[7]
  outcome: inactive
[8]
  outcome: inactive
[9]
  outcome: inactive
[10]
  outcome: inactive
[11]
  outcome: inactive
[12]
  outcome: inactive
[13]
  outcome: inactive
[14]
  outcome: inactive
[15]
  potentiation: 39.7% (active)
[16]
  outcome: inactive
[17]
  outcome: inactive

## CCn1c2ccccc2c2cc(NC(=O)CN3CCCC3)ccc21
[1]
  outcome: inactive
[2]
  outcome: inactive
[3]
  outcome: inactive
[4]
  potentiation: 33% (active)
[5]
  outcome: inactive
[6]
  outcome: inactive
[7]
  outcome: inactive
[8]
  outcome: inactive
[9]
  outcome: inactive
[10]
  outcome: inactive
[11]
  outcome: inactive
[12]
  outcome: inactive
[13]
  outcome: inactive
[14]
  outcome: inactive
[15]
  potentiation: 11.8% (active)
[16]
  outcome: inactive
[17]
  outcome: inactive

## CCCCCCc1cc2cc(-c3nnc(-c4cc(OC)c(OC)c(OC)c4)o3)c(=O)oc2cc1O
[1]
  outcome: inactive
[2]
  outcome: inactive
[3]
  outcome: inactive
[4]
  potentiation: 37% (active)
[5]
  outcome: inactive
[6]
  outcome: inactive
[7]
  outcome: inactive
[8]
  outcome: inactive
[9]
  outcome: inactive
[10]
  outcome: inactive
[11]
  outcome: inactive
[12]
  outcome: inactive
[13]
  outcome: inactive
[14]
  outcome: inactive
[15]
  potentiation: 16.1% (active)
[16]
  outcome: inactive
[17]
  activation: 4130% (active)

## CCOC(=O)C1CCCN(C(=O)CCCn2nnnc2CN2CCOCC2)C1 (stereo not given)
[1]
  outcome: inactive
[2]
  outcome: inactive
[3]
  outcome: inactive
[4]
  outcome: inactive
[5]
  outcome: inactive
[6]
  outcome: inactive
[7]
  outcome: inactive
[8]
  outcome: inactive
[9]
  outcome: inactive
[10]
  outcome: inactive
[11]
  outcome: inactive
[12]
  outcome: inactive
[13]
  outcome: inactive
[14]
  outcome: inactive
[15]
  potentiation: 13.4% (active)
[16]
  outcome: inactive
[17]
  outcome: inactive
